Among the test systems are RPMI-8226 leukemia; OVCAR-8 ovarian; OVCAR-5 ovarian; OVCAR-4 ovarian; SK-OV-3 ovarian; IGROV1 ovarian; OVCAR-3 ovarian; HS 578T breast; NCI/ADR-RES ovarian; T-47D breast; BT-549 breast; MDA-MB-435 melanoma; SW-620 colon; MCF7 breast; HCT-116 colon; HCC-2998 colon; KM12 colon; SR leukemia.
Holding throughout (experiment): NCI-60 one-dose screen, 48 h (100 = growth as untreated, 0 = no growth, -100 = all killed)
Holding throughout (details): 10 µM unless noted

About 83,000 compounds went through this panel and 20% of them were active in at least one assay; those are over-represented in the sample as a whole.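 Assay: single dose, 48 h. Readout: percent growth (0 = no net growth; negative = cell death). Active: <10.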 Values without a mark were called inactive. Activity calls are given as the source filed them.

Consider `O=C(Nc1ccc(F)c(Cl)c1)c1n[nH]c(=O)c2ccccc12`, for which the growth with RPMI-8226 leukemia was 119%; with OVCAR-8 ovarian, 95.4%; in the test with OVCAR-5 ovarian, 107%; in the test on OVCAR-4 ovarian it was 96.1%; in the test on SK-OV-3 ovarian, 119%; with IGROV1 ovarian, 8.17% (active). The growth was 94.6% in the test with OVCAR-3 ovarian; 129% with HS 578T breast; 112% in the test on NCI/ADR-RES ovarian; 81.1% with T-47D breast; 132% in the test with BT-549 breast; 93.2% in the test with MDA-MB-435 melanoma. Also, the growth in the test on SW-620 colon is 107%; with MCF7 breast, 60.6%; in the test with HCT-116 colon, 101%; in the test with HCC-2998 colon, 103%; in the test with KM12 colon it was 92.4%.

Consider `Clc1cccc(Cl)c1Cn1c(-c2cncs2)nc2ccccc21`, for which the growth is 56.7% in the test with RPMI-8226 leukemia; 87% with OVCAR-8 ovarian; 94% with OVCAR-5 ovarian; 82.1% with OVCAR-4 ovarian; 96.3% in the test on SK-OV-3 ovarian; 82.6% in the test on IGROV1 ovarian. In addition, the growth in the test on OVCAR-3 ovarian was 90.5%; with HS 578T breast it was 97%; with NCI/ADR-RES ovarian, 73%; with T-47D breast, 64.5%; with BT-549 breast, 85.1%; with MDA-MB-435 melanoma it was 44.5%. Further, the growth in the test on SW-620 colon was 94%; in the test on MCF7 breast, 92.3%; with HCT-116 colon it was 78.8%; in the test with HCC-2998 colon it was 82.6%; with KM12 colon it was 80.5%.

As for `CCOC(=O)c1cc(/C(=N\O)c2cc(OC)c(OC)c(OC)c2)n2cc(C)cc(C)c12`, the growth in the test on RPMI-8226 leukemia was 17.6%; in the test with OVCAR-8 ovarian, 41.8%; with OVCAR-5 ovarian, 64.3%; in the test with OVCAR-4 ovarian it was 20.7%; in the test with SK-OV-3 ovarian, 37.8%; in the test on IGROV1 ovarian, 57.5%. Moreover, the growth in the test with OVCAR-3 ovarian is -8.99% (active); in the test on HS 578T breast, 11.4%; in the test with NCI/ADR-RES ovarian, 22.6%; in the test with T-47D breast, 26.9%; in the test on BT-549 breast it was 28.6%; in the test on MDA-MB-435 melanoma, -22.7% (active). The growth with SW-620 colon was 13.3%; in the test on MCF7 breast, 13.6%; in the test on HCT-116 colon, -6.14% (active); with HCC-2998 colon it was 67.5%; in the test on KM12 colon, 20.7%.

As to `CC(Br)C(OC(=O)c1ccccc1Cl)c1cc2c(cc1Br)OCO2` (configuration not stated), the growth with RPMI-8226 leukemia is 92.2%; with OVCAR-8 ovarian it was 94.8%; in the test on OVCAR-5 ovarian it was 89.6%; in the test on OVCAR-4 ovarian it was 77.9%; in the test with SK-OV-3 ovarian, 124%; in the test on IGROV1 ovarian, 68.9%. Besides, the growth with OVCAR-3 ovarian was 89%; in the test on HS 578T breast, 88.2%; in the test on NCI/ADR-RES ovarian, 85.1%; with T-47D breast, 74.9%; with BT-549 breast, 109%; with MDA-MB-435 melanoma, 75.3%. The growth with SW-620 colon is 84.6%; in the test with MCF7 breast, 95.2%; with HCT-116 colon, 66.6%; with HCC-2998 colon, 90.7%; in the test with KM12 colon, 89%.

On to `Cn1c(-c2nonc2NC(=O)c2ccc(F)cc2)nc2ccccc21`, for which the growth is 106% with RPMI-8226 leukemia; 96.6% in the test with OVCAR-8 ovarian; 117% in the test with OVCAR-5 ovarian; 114% with OVCAR-4 ovarian; 111% with SK-OV-3 ovarian; 104% with IGROV1 ovarian. For the same compound, the growth in the test on OVCAR-3 ovarian is 119%; in the test with HS 578T breast, 110%; in the test on NCI/ADR-RES ovarian it was 106%; in the test on T-47D breast, 96.5%; in the test on BT-549 breast, 109%; in the test on MDA-MB-435 melanoma, 107%. Moreover, the growth in the test with SW-620 colon was 105%; in the test with MCF7 breast, 89.1%; in the test on HCT-116 colon it was 106%; with HCC-2998 colon it was 100%; with KM12 colon, 103%.

With `O=C(c1ccncc1)N1N=C(c2ccc(Cl)cc2)CC1c1c[nH]c2ccccc12` (configuration not stated), the growth was 57.5% with SR leukemia; 98.5% in the test on OVCAR-8 ovarian; 105% with OVCAR-5 ovarian; 84.2% with SK-OV-3 ovarian; 79.3% in the test with IGROV1 ovarian; 95.5% in the test with OVCAR-3 ovarian. The growth with HS 578T breast is 101%; with NCI/ADR-RES ovarian, 97%; with T-47D breast it was 74.8%; in the test on BT-549 breast it was 92.8%; with MDA-MB-435 melanoma it was 99.9%; in the test on SW-620 colon, 96%. Besides, the growth was 70.2% in the test on MCF7 breast, 94.3% in the test with HCT-116 colon, 105% in the test on HCC-2998 colon and 96.8% in the test on KM12 colon.

In the case of `CN(C)c1ccc(/C=C\N=Nc2ccc(Br)cc2)cc1`, the growth in the test with RPMI-8226 leukemia is 50.2%; with OVCAR-8 ovarian, 46.5%; in the test on OVCAR-5 ovarian it was 76.6%; with OVCAR-4 ovarian it was 65%; in the test with SK-OV-3 ovarian it was 92.8%; in the test on IGROV1 ovarian, 66.7%. Moreover, the growth is 67.9% in the test with OVCAR-3 ovarian; 102% in the test with HS 578T breast; 52.3% in the test on NCI/ADR-RES ovarian; 37.1% in the test on T-47D breast; 69.1% in the test with BT-549 breast; 41.7% in the test with MDA-MB-435 melanoma. Moreover, the growth is 29.5% in the test on SW-620 colon; 36.8% in the test on MCF7 breast; 50.6% in the test with HCT-116 colon; 83% in the test with HCC-2998 colon; 29.6% in the test with KM12 colon.

As to `CC(Cc1nnc(SCC(=O)Nc2ccc(I)cc2)n1N)c1ccccc1` (configuration not stated), the growth was 59.8% in the test on RPMI-8226 leukemia; 95.9% in the test on OVCAR-8 ovarian; 84.4% in the test with OVCAR-5 ovarian; 172% in the test on OVCAR-4 ovarian; 97.8% with SK-OV-3 ovarian; 8.44% (active) in the test with IGROV1 ovarian. Moreover, the growth is 111% in the test on OVCAR-3 ovarian; 119% with HS 578T breast; 96% with NCI/ADR-RES ovarian; 71.2% with T-47D breast; 97.4% with BT-549 breast; 99.9% in the test with MDA-MB-435 melanoma. Besides, the growth with SW-620 colon was 95.5%; in the test with MCF7 breast, 93.4%; in the test with HCT-116 colon it was 68.6%; in the test on HCC-2998 colon, 86.7%; with KM12 colon it was 95.8%.

Turning to `CC(C(=O)n1cc(-c2ccccc2)c(-c2ccccc2)c1)c1ccccc1` (configuration not stated), the growth with RPMI-8226 leukemia is 98.2%; with OVCAR-8 ovarian, 99.2%; in the test with OVCAR-5 ovarian it was 106%; in the test with OVCAR-4 ovarian, 107%; in the test with SK-OV-3 ovarian, 105%; in the test on IGROV1 ovarian, 111%. For the same compound, the growth in the test with OVCAR-3 ovarian was 118%; in the test on HS 578T breast, 115%; in the test on NCI/ADR-RES ovarian, 106%; in the test with T-47D breast, 93.4%; with BT-549 breast, 117%; in the test with MDA-MB-435 melanoma, 104%. Besides, the growth in the test on SW-620 colon was 111%; with MCF7 breast it was 100%; with HCT-116 colon, 99.8%; in the test with HCC-2998 colon, 104%; in the test on KM12 colon, 105%.

(Values after PubChem BioAssay (NCI).)
